# Screening data: PubChem BioAssay, National Center for Advancing Translational Sciences (NCATS)
# AmpC detergent: blocks E. coli AmpC beta-lactamase in detergent assay; AmpC hydrolysis of nitrocefin, absorbance 480 nm, 0.01% Triton; Potency, µM (series often up to 114 µM), without a hit: at the top dose activity change, negative = inhibition, usual class: inhibitors; 0.041% of 370,000 active;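 note: 0% = no-compound wells and -100% = no-enzyme wells; nearly all actives have a fitted effect of over 25% in size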
#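 20 mM phosphate pH 7.0 + 0.01% (detergent screen) or 0.0001% Triton X-100; 5.3 nM AmpC reagent; cpd preinc 15 min RT; nitrocefin (800 uM stock) to start; A480 q20 s × 4 min; Activity was normalised to no-enzyme and no-compound control wells.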
# AmpC no deterg: inhibitors of E. coli AmpC beta-lactamase without detergent; P00811; AmpC nitrocefin hydrolysis, absorbance 480 nm, 0.0001% Triton; Potency, µM (series often up to 57.1 µM), for inactives: top-dose activity change, negative = inhibition, actives largely listed as inhibitors; 0.52% of 330,000 active; AID 485341;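 note: plate controls were no compound for no effect and no enzyme for full effect; nearly all actives have a fitted effect of over 20% in size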
#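 20 mM phosphate pH 7.0 + 0.01% (detergent screen) or 0.0001% Triton X-100; 5.3 nM AmpC reagent; cpd preinc 15 min RT; nitrocefin (800 uM stock) to start; A480 q20 s × 4 min; Activity was normalised to no-enzyme and no-compound control wells.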
# Sm TGR inh: S. mansoni TGR enzyme inhibition; Q962Y6; purified TGR, DTNB reduction, TNB absorbance 405 nm; Potency, µM (series often up to 114 µM), without a hit: at the top dose activity change, negative = inhibition, actives largely listed as inhibitors; 3% of 360,000 active; note: nearly all actives have a fitted effect of over 60% in size
#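 TGR 20 nM + NADPH 100 uM (dispensed conc.), cpd preinc 15 min RT; start with NADPH (500 uM addition) then DTNB (15 mM addition). Kinetic TNB absorbance, 405 nm filter. Four-parameter Hill fit across titration.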
# Giardia FBPA inh: inhibitors of Giardia lamblia fructose-1,6-bisphosphate aldolase. A8B2U2. purified Giardia FBPA. Potency, µM (highest dose often 59.6 µM), inactives show at the top dose activity, negative = inhibition, actives largely listed as inhibitors. 0.71% of 290,000 active. AID 2451; note: nearly all actives have a fitted effect of over 55% in size
# Target sequence (A8B2U2 whole entry, looked up): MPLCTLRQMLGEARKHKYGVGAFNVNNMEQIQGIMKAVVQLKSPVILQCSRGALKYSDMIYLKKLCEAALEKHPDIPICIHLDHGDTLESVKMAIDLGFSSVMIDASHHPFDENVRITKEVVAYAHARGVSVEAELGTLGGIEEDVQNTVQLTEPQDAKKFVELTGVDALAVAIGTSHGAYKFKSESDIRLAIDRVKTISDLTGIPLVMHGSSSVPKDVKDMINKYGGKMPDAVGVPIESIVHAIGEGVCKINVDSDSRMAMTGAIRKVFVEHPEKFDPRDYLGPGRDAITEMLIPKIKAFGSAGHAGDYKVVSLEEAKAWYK
#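 40 nM FBPA preincubated 10 min at RT with compound (up to 57.5 uM final), then substrate plus GAPDH/TPI/NAD/arsenate coupling and diaphorase/resazurin added. Fluorescence read after 20 min at RT, 525/598 nm.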
# An asterisk follows results filed as active; ? = inconclusive; . = no result shown; ! = a repeat was not active; [ ] = another dose, or the depositor's remark. Rows were chosen to be rich in hits. Some 3.6% of all compounds tested hit in one or more screens of this group. Calls come from the whole dose curve; as a rule, active = well fitted curve in the direction sought with a large enough effect; inconclusive = small, poorly fitted or top-dose-only effect, or another doubt; inactive = no such curve, though single readings can be large; an effect the other way counts as inactive or inconclusive. Unless noted, % is set by controls: 0 for no effect and ±100 for the full control effect; potency is the fitted concentration of half-maximal effect.
SMILES,AmpC detergent,AmpC no deterg,Sm TGR inh,Giardia FBPA inh
O=C(COC(=O)CSc1ccc(Br)cc1)NCc1ccco1,-17%,-9%,-20%,.
COc1cc(-c2nc(CN(C)C(C)c3ccncn3)c(C)o2)ccc1F (configuration not stated),-1%,22%,32µM*,0%
CCN(C(=S)Nc1cccnc1)c1cccc2ccccc12,?,-8%[2.29 µM],?,?
CCCCCNC(=O)Cc1cc(=O)[nH]c(=O)[nH]1,?,50µM*,-4%,3%
COc1ccc2nc(SCC(O)c3cccc(Br)c3)[nH]c2c1 (configuration not stated),-4%,.,-5%,.
Cc1ccc(-c2nc(C)sc2CC(=O)NCc2ccco2)cc1,-15%,-12%,22µM*,-10%
COCC(=O)N1CCC(Oc2ccc(C(=O)N3C[C@@H](C)O[C@@H](C)C3)cc2)CC1,-8%,-1%,40µM*,.
O=C1C(Cl)=C(NCCN2CCCCC2)C(=O)c2ccccc21,8%,-37%,22µM*,?
CCCCCCC1CCC(C(=O)NC(C(=O)O)C(C)C)CC1 (configuration not stated),3%,.,-1%,.
C=CCN1C(=O)c2ccc(C(=O)N(C)Cc3ccc(C)o3)cc2C1=O,-1%,8%,50µM*,.
CS/C(=C\[N+](=O)[O-])Nc1ccccc1,-1%,.,0.25µM*,0%
O=C(CCOc1ccccc1)N(Cc1cccnc1)c1nc2c(F)cccc2s1,-2%,.,2.2µM*,.
CN(CCCCCC(=O)/C=N/O)Cc1ccccc1,2%,-23%,-10%,0%
C=CN1CCCC1=O,.,.,.,6%
CC(/C=C/c1ccc(C)o1)=C\C(=O)O,-1%,1%,7.9µM*,6%
O=C(COC(=O)C(c1ccccc1)c1ccccc1)NCc1ccco1,0%,-8%,40µM*,-4%
COc1cc(/C=C/C(=O)OCC(=O)NC(=O)NC23CC4CC(CC(C4)C2)C3)ccc1OCC#N,-6%,8.9µM*,-2%,-11%
CC1(OC(=O)c2ccc(Cl)nc2)C(=O)C=c2cc(-c3ccsc3)ncc2=C1OC(=O)C1CCCC1 (configuration not stated),.,.,.,3%[12.9 µM]
CCCCn1c(NC(=O)c2ccco2)c(S(=O)(=O)c2ccc(C)cc2)c2nc3ccccc3nc21,-13%,-36%,?,?
O=C(Cc1cnn(-c2ccccc2)c1)c1ccc(O)c(O)c1O,0%,-55%,?,3.5µM*
CCC1S/C(=N/N=C/c2ccco2)N(Cc2ccccc2)C1=O (configuration not stated),-6%,-53%,20µM*,1%
CN(C)c1ccc(/C=C2\C(=O)NC(=O)N(CCc3ccc(F)cc3)C2=O)cc1,-11%,-45%,4µM*,4%
Cc1cc(C)nc(Sc2ccc([N+](=O)[O-])cc2[N+](=O)[O-])n1,-12%,-12%,-20%,1%
O=C(CSc1nc(-c2ccco2)nc2cc(=O)[nH]n12)Nc1ccccc1F,-1%,.,-29%,.
COCCNC(=S)Nc1ccccn1,2%,-21%,.,1%
SMILES,AmpC detergent,AmpC no deterg,Sm TGR inh,Giardia FBPA inh
Cc1ccc(-n2c(N)c(C(=O)N3CCOCC3)sc2=S)cc1,?,-4%,3%,-19%
COC(=O)C1=C(C)NC(C)=C(C(=O)OC)C1c1ccc(-c2cccc([N+](=O)[O-])c2)o1,-7%,-47%,40µM*,-8%
CN(C)c1ccc(NC(=O)CSc2nnc(-c3ccco3)c(-c3ccco3)n2)cc1,1%,-32%,35µM*,?
Cc1oc2ccc(O)c(CN3CCCC(C)C3)c2c1C(=O)Nc1ccccc1 (configuration not stated),22%,.,14%,.
O=C1c2ccccc2C(=O)N1CCCC[C@]12Cc3ccccc3C(O1)c1c(c3ccccc3oc1=O)O2,?,2.8µM*,-21%[22.9 µM],18%[12.9 µM]
O=C(Cc1ccc(S(=O)(=O)N2CCOCC2)s1)NCC(=O)Nc1ccccc1Br,1%,-18%,56µM*,.
Cc1ccc(SC(=O)c2c(C)noc2-c2cc(C)on2)cc1,2%,-8%,7.9µM*,-1%
COCCCNC(=O)c1ccc(-n2c(-c3ccccc3)cc3c2CCC(C)C3)cc1 (configuration not stated),7%,.,10%,.
COC(=O)c1sccc1NC(=O)Nc1ccc(C)c(C)c1,-2%,-59%,-6%,.
O=C(NC(=S)Nc1cccnc1)c1cccc(Br)c1,-1%,-22%,16µM*,?
N#Cc1ccsc1NC(=O)CCc1ccccc1,1%,-29%,-29%,-4%
C=CCn1c(O)c(N=NC(=O)CNC(=O)/C=C/c2ccco2)c2ccccc21,-12%,-9%,18µM*,-5%
CCOC(=O)c1csc(NC(=O)C2=COCCO2)n1,2%,0%,-4%,.
CC[C@H](C)N,.,.,.,-1%
Cc1ccc(C)c(N2CCN(C(=O)Cn3cccc3)CC2)c1,?,0%,40µM*,14%
CCOC(=O)C1=C(C)NC(=S)NC1c1ccc(-c2ccc(Cl)cc2)o1 (configuration not stated),-8%,-54%,22µM*,-21%
CC(=O)c1cccc(NS(=O)(=O)c2ccc3c(c2)N(C(C)=O)CCO3)c1,4%,-19%,0%,.
COc1ccc(C)cc1NC(=O)CSc1nnc2ccc(-c3cccnc3)nn12,?,0%,-1%,.
COc1ccc(CNC(=O)c2cnc(N3CCCC3)nc2C)cc1,0%,.,-2%,.
O=C(c1ccco1)c1nnn(Cc2ccccc2)c1-c1ccccc1,-5%,.,32µM*,-8%
Clc1ccc(C(c2nnnn2C2CCCC2)N2CCN(Cc3ccncc3)CC2)cc1 (configuration not stated),?,180%,0%,-11%
CCCc1nc(SCC(=O)N2CCC(Cc3ccccc3)CC2)c2c(=O)n(C)c(=O)n(C)c2n1,?,3.5µM*,1%,8%
COc1cc2c(cc1OC)C1O[C@](CCCCN3C(=O)c4ccccc4C3=O)(C2)OC2=C1C(=O)c1ccccc1C2=O,?,-21%[11.4 µM],4µM*,?
Cc1ccc(S(=O)(=O)Nc2nc3n(n2)C(c2ccc(Cl)cc2)C=C(c2ccccc2)N3)cc1 (configuration not stated),11%,.,2%,.
c1ccc2c(c1)nc1n2CC2CON(C3CCCCC3)C12 (configuration not stated),-4%,-9%,2%,7%
